Columns and labels:
Test in all cases: PBM binding z-score (relative to random genomic background probes); higher = stronger binding; sequences stand for … in GC…GCGATTGACAGCGTAGAATGAAGG
[1] = test system: RARb homodimer (NR concentration 270 nM)
Procedure, shortened: (§1)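 Antibodies against each partner of ligand-free nuclear receptor dimers (one per run) detected binding on custom Agilent 4×180K protein-binding microarrays after 1 h incubation. The double-stranded probes had 34-nt variable regions carrying direct-repeat seeds, single-nucleotide variants, half-site ablations and random human genomic background sequences. Binding z-scores, from regression-normalized fluorescence, use the random background probes as reference.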

[2] = test system: RARg:RXRa (NR concentration 270 nM, RXRa partner concentration 90 nM)
Procedure, shortened: as §1

[3] = test system: RARg homodimer (NR concentration 270 nM)
Procedure, shortened: as §1

[4] = test system: RXRa DBDmut IVT, anti-RXR (DBD mutation: RXRa K156A/R161A, NR concentration 90 nM)
Procedure, shortened: as §1

[5] = test system: RXRa homodimer (NR concentration 180 nM)
Procedure, shortened: as §1

[6] = test system: THRa:RXRa (NR concentration 90 nM, RXRa partner concentration 90 nM)
Procedure, shortened: as §1

[7] = test system: THRa homodimer (NR concentration 90 nM)
Procedure, shortened: as §1

[8] = test system: VDR homodimer (NR concentration 270 nM)
Procedure, shortened: as §1

Sequence | PBM binding z-score [1] | PBM binding z-score [2] | PBM binding z-score [3] | PBM binding z-score [4] | PBM binding z-score [5] | PBM binding z-score [6] | PBM binding z-score [7] | PBM binding z-score [8]
CCTAGTTGCTCAGGAGGTCACACACCGGATATGA | 4.04 | 4.26 | 3.65 | 1.26 | 4.71 | 3.75 | 2.69 | 2.65
CGAACTAGGTCATTGACAGGAAAGTGAATAGTAA | 2.15 | 3.65 | 3.62 | 2.19 | 2.61 | 2.27 | 0.512 | 0.797
CCTACTGGGCCATGAGGTCATTGATATCAACGTT | 3.32 | 3.54 | 2.78 | 1.42 | 3.58 | 3.97 | 4.36 | 4.75
CCTTACGGGTCACTGACAGGTTACAGCATTTGGA | 3.43 | 6.18 | 4.87 | 1.94 | 5.36 | 3.08 | 0.386 | 1.01
ACTAGCAGGCCAAGTTTGTGTCACTCAAACAAAG | 0.267 | 0.00878 | 0.0859 | -0.193 | -0.545 | -0.0341 | -0.316 | 0.051
TCGAGTAGGTTATTCGGGGCATTCAGCCAACATA | 0.766 | 0.44 | 0.448 | 0.744 | 0.31 | 2.61 | 0.314 | 0.9
TCTCGGAAGACACGAAAGGTCAGAGCTCGACATC | 4.18 | 4.01 | 4.27 | 1.06 | 4.27 | 2.58 | 0.266 | 0.21
CCTAGCAGGCCAATCTGGGTCACTCCAGGCTTGA | 2.01 | 0.98 | 1.01 | -0.206 | 0.548 | 3.49 | 0.312 | -0.0635
CTACCAAGGTGAACTAGGTCGTTGATTACTATTC | 1.98 | 1.45 | 1.42 | 0.925 | 1.49 | 2.82 | 1.68 | 0.82
ATCGAAAGGTCGACGAGGTGAATATACACCGTTT | 2.97 | 4.55 | 3.93 | 1.7 | 4.64 | 4.06 | 1.54 | 1.84
ATCTCTAGGTAAAGATTGTTCAGTGAATGCAAAT | 0.0182 | -0.0248 | 0.361 | 0.286 | -0.291 | 0.472 | 0.375 | 0.0196
AGTCAGAGTTCAGGACGAGGTAACGTAAAGCACG | 2.72 | 4.62 | 4.28 | 3.5 | 3.59 | 3.79 | 1.53 | 3.75
AATACAGGGTCTCTAGGCCAGAGTAGGTACGAAT | 0.256 | 0.0798 | 0.292 | -0.254 | -0.15 | 0.0248 | -0.0749 | 0.143
CCTGCTAGGTCAATGCTCAGCTAAAGCAGCTCGC | 2.37 | 3.14 | 4.3 | 1.92 | 1.47 | 1.97 | 0.173 | -0.26
CTCGAAGGGTCGGTTGAGGTGAGTATACGGATAA | 1.41 | 1.55 | 1.56 | 0.489 | 1.17 | 4.74 | 1.49 | 0.596
ACAGAGAGGTGAGTGAAGGTAACTCAGCTGGACG | 0.91 | 0.89 | 1.24 | -0.227 | 0.647 | 2.59 | 0.294 | -0.548
CAAACTAGGTCTCCGGAAGGTCAAAGTCCGCATG | 4.17 | 4.36 | 3.46 | 0.358 | 3.68 | 2.88 | 1.4 | 1.84
ATCGAAAGGTCGAGGTGAGTATCGAGAAAGGGAA | 2.53 | 4.33 | 4.51 | 0.532 | 4.17 | 2.65 | 0.543 | 0.173
ATATGTAGGTTAGTTGGGGTCATTCAGACTAGGC | 3.96 | 4.34 | 2.99 | 2.64 | 6.03 | 5.13 | 3.99 | 5.97
TCTTGTAGATCAAGCAGGTTAAGAGAGCCTGAGT | 0.0574 | -0.24 | -0.296 | 0.088 | 0.168 | 0.276 | -0.531 | -0.291
GGAACGAGGGAAAGTTGATAGCAGAGTTTGATGG | -0.315 | -0.266 | 0.0692 | 0.0118 | -0.106 | -0.351 | -0.268 | -0.209
TAGCCTAGGTCATTGGGCCAGTAAAGTACGCATC | 2.78 | 3.91 | 4.25 | 1.61 | 3.1 | 2.69 | 0.775 | 1.48
CCTTACGGGTCACTCACAGGTTATAGCATTTGGA | 3.65 | 5.9 | 4.5 | 2.04 | 4.75 | 3.07 | 0.529 | 1.28
ATACCAATGTGATCGTGAGGTCGTTGATACTAAC | 0.979 | 0.681 | 0.227 | 0.777 | 1.06 | 2.45 | 2.24 | 2.83
CCGAGTAGGTTATCGGGCATTCAGGCAACGGTGA | 0.614 | 0.431 | 0.479 | -0.164 | 0.45 | 0.172 | -0.196 | -0.435
CGTCCAAGGTCAATGCTAGGTCAGGGAAAGCATT | 4.99 | 7.46 | 6.5 | 3.47 | 5.08 | 4.67 | 3.21 | 2.33
ACAGACAGGTGAGGGAAGGTAACTCAGCTGGACG | 0.595 | 0.445 | 0.526 | -0.769 | 0.426 | 2.31 | -0.12 | -0.764
TCTATTAGTTGAAGGGCAAGCGACGAGTCCGTTT | 1.28 | 0.558 | 0.708 | 1.59 | 0.725 | 0.196 | 0.0509 | 1.23

— the supplement of paper PMC6555819
